# Test system: NHEM-hTERT
# Assay: cell viability relative to DMSO control (fraction of DMSO control); higher = less cytotoxic, active = 0.5 or less
# Conditions: 1 µM; 120 h
# Method in brief: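 For 120 h, duplicate wells of 384-well plates held 1 µM of each of 315 approved anti-cancer drugs (TargetMol), spotted acoustically before cells were added in 40 µl per well. Immortalized NHEM-hTERT melanocytes were seeded at 2500/well, and patient-derived Mel-DCC-11 plus its resistant subline Mel-DCC-11-R at 1500/well. The subline was run both without and with 8 µM of its selecting drug, and ATPlite 1step luminescence was read. Viability was normalised to vehicle-treated wells and averaged over the two replicates.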
row,SMILES,cell viability
1,CS(=O)(=O)c1ccc(C2=C(c3ccccc3)C(=O)OC2)cc1 [Rofecoxib],0.925 (inactive)
2,O=c1[nH]c(=O)n([C@H]2C[C@H](O)[C@@H](CO)O2)cc1/C=C/Br [Brivudine],1.08 (inactive)
3,O=c1[nH]c(=O)n([C@H]2C[C@H](O)[C@@H](CO)O2)cc1C(F)(F)F [Trifluridine],1.12 (inactive)
4,Nc1ccccc1NC(=O)c1ccc(CNC(=O)OCc2cccnc2)cc1 [Entinostat],0.554 (inactive)
5,C/C(=C\c1csc(C)n1)[C@@H]1C[C@@H]2O[C@]2(C)CCC[C@H](C)[C@H](O)[C@@H](C)C(=O)C(C)(C)[C@@H](O)CC(=O)N1 [Ixabepilone],0.595 (inactive)

# Reference: the supplement of paper PMC12808144
